In PubChem BioAssay (EPA / NIEHS) one finds outcome and AC50 data, which are given here for 15 compounds.

The source made the active and inactive calls. The calls were made as follows: active = hit-call score of the fitted dose curve at least 0.9, where 1 is the maximum; inactive = score below 0.9.

Test [1] in a line: IUF_NPC2c_oligodendrocyte_migration_120hr: Leibniz Research Institute for Environmental Medicine (IUF) 120-hour Neural Progenitor Cell Migration Assay for Oligodendrocyte Migration (NPC2c) (AID 2284297).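 Also: O4-positive oligodendrocyte migration distance divided by radial glia migration distance.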 The gist of the method:
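hNPC spheres (GW 16-19 cortex), PDL/laminin, DMEM/F12 3:1 + 1% N2, 37C. Dosing day 0–5, half feed day 3, DMSO ≤0.1%. Fixed 120 h; O4 ICC + Hoechst, HCI. Readout: mean oligodendrocyte distance from sphere edge / radial glia distance.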

A short description of test [2]: IUF_NPC2a_radial_glia_migration_120hr: Leibniz Research Institute for Environmental Medicine (IUF) 120-hour Neural Progenitor Cell Migration Assay for Radial Glia Migration (NPC2a) (AID 2284298). In short, it runs like this:
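Hoechst-stained nuclei imaged at 120 h; algorithm maps sphere core by densest nuclei, sets migration edge at density threshold, gives radial glia migration distance (um) per well vs DMSO. hNPC spheres (0.3 mm), PDL/laminin, DMEM/F12 3:1 + 1% N2.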

Test [3] in a line: IUF_NPC2a_radial_glia_migration_72hr: Leibniz Research Institute for Environmental Medicine (IUF) 72-hour Neural Progenitor Cell Migration Assay for Radial Glia Migration (NPC2a) (AID 2284299). The gist of the method: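 Single 0.3 mm neurospheres were plated per well in N2 differentiation medium and exposed from the start of differentiation. After 72 hours, brightfield images were taken and radial glia migration from the sphere core edge was measured manually in four directions, averaged per well.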

Read-out in test [4]: Collagen IV, COL4A1 (gene 1282)
Kind of test: BSK_MyoF_CollagenIV: BioMAP Diversity Plus: MyoF Assay for Collagen IV Biomarker Activity (AID 2284247). To be noted: primary human lung fibroblasts. In short, it runs like this:
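Human lung fibroblast system, 24 h chemical exposure. Endpoint: Collagen IV by ELISA, upward fit vs DMSO.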

Read-out in test [5]: Plasminogen activator inhibitor-1 (PAI1), SERPINE1 (gene 5054)
The test is described as follows: BSK_MyoF_PAI1: BioMAP Diversity Plus: MyoF Assay for Plasminogen activator inhibitor-1 (PAI1) Biomarker Activity (AID 2284256).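 Also: PAI-1 protein level measured by ELISA in fibroblast cultures; PAI-1 read 24 h after compound addition.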 To be noted: primary human lung fibroblasts. The gist of the method:
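MyoF lung fibroblasts, human primary; compound 24 h; PAI-1 ELISA; positive-direction fit vs DMSO baseline; parallel SRB total-protein staining for cytotoxicity.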

Read-out in test [6]: Interleukin-8 (IL8), CXCL8 (gene 3576)
The test is described as follows: BSK_MyoF_IL8: BioMAP Diversity Plus: MyoF Assay for Interleukin-8 (IL8) Biomarker Activity (AID 2284261). To be noted: primary human lung fibroblasts. The gist of the method:
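Lung fibroblasts (human primary) → chemical exposure → 24 h → IL-8 measured by ELISA. Signal increase scored versus DMSO control.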

Read-out in another test: Decorin, DCN (gene 1634)
The test is described as follows: BSK_MyoF_Decorin: BioMAP Diversity Plus: MyoF Assay for Decorin Biomarker Activity (AID 2284265). To be noted: primary human lung fibroblasts. In short, it runs like this:
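ELISA readout of decorin, 24 h post-dosing; primary human lung fibroblast (MyoF) culture; gain-of-signal fit vs DMSO baseline.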

Test [7] in a line: BSK_MyoF_SRB: Viability Assessment in the BioMAP Diversity Plus: MyoF Assay (AID 2284267).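 Also: total protein by SRB absorbance in parallel cultures as cytotoxicity measure; cells assessed 24 h after compound addition.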 To be noted: primary human lung fibroblasts. In short, it runs like this: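 Confluent human lung fibroblasts were exposed to test chemicals for 24 h. Parallel wells were then fixed in 10% TCA, stained with 0.1% sulforhodamine B and measured at 560 nm. DMSO served as baseline for curve fitting.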

Read-out in test [8]: Matrix Metallopeptidase 1 (MMP1), MMP1 (gene 4312)
The test is described as follows: BSK_MyoF_MMP1: BioMAP Diversity Plus: MyoF Assay for Matrix Metallopeptidase 1 (MMP1) Biomarker Activity (AID 2284268). To be noted: primary human lung fibroblasts. The gist of the method:
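Cells: human lung fibroblasts. Exposure: 24 h chemical dosing. Detection: ELISA for MMP1. Analysis: upward fitting against DMSO negative control.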

Read-out in test [9]: TIMP metallopeptidase inhibitor 1 (TIMP1), TIMP1 (gene 7076)
The test is described as follows: BSK_MyoF_TIMP1: BioMAP Diversity Plus: MyoF Assay for TIMP metallopeptidase inhibitor 1 (TIMP1) Biomarker Activity (AID 2284269). To be noted: primary human lung fibroblasts. The gist of the method:
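ELISA quantified TIMP-1 levels after 24 h dosing of primary human lung fibroblasts, with DMSO as baseline. Parallel SRB total protein staining (0.1% SRB after TCA fixation, 560 nm) flagged overt cytotoxicity.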

The term AC50 denotes the concentration giving half of the maximal activity seen. `N#Cc1nn(-c2c(Cl)cc(C(F)(F)F)cc2Cl)c(N)c1S(=O)C(F)(F)F` (centres undefined): the outcome in test [1] and in [3] was inactive. Also, the concentration at half-maximal activity (AC50) in test [2] is 18.8 µM (active).

On to `CCOc1cc(Oc2ccc(C(F)(F)F)cc2Cl)ccc1[N+](=O)[O-]`, for which the compound was classed as inactive in test [1], in test [2] and in test [3].

With `CCOC(=O)CC(SP(=S)(OC)OC)C(=O)OCC` (centres undefined), the compound was called inactive in test [1], in test [2] and in test [3].

For the compound `COP(=S)(OC)Oc1nc(Cl)c(Cl)cc1Cl`, the compound was called inactive in test [1], in test [2] and in test [3].

For the compound `C=CC1(C)OC(=O)N(c2cc(Cl)cc(Cl)c2)C1=O` (centres undefined), the result in [1], in test [2] and in [3] was inactive.

With `COC(=O)N(OC)c1ccccc1COc1ccn(-c2ccc(Cl)cc2)n1`, the compound was classed as inactive in [1]. The AC50 was 3.18 µM (active) in test [2] and 3.44 µM (active) in test [3].

Consider `CNC(=O)ON=CC(C)(C)SC`, for which the compound was called inactive in test [1], in test [2] and in [3].

As to `CC(C)(C)c1ccc(CSc2cnn(C(C)(C)C)c(=O)c2Cl)cc1`, the call in test [1] and in test [3] was inactive. For the same compound, the AC50 in test [2] is 3.31 µM (active).

Regarding `COc1cnc(OC)n2nc(NS(=O)(=O)c3c(OCC(F)F)cccc3C(F)(F)F)nc12`, the AC50 in [4] was 0.024 µM (active). The outcome is “inactive” in test [5]; “inactive” in test [6]; “inactive” with Decorin, DCN (gene 1634); “inactive” in test [7]; “inactive” in test [8]; “inactive” in test [9].

On to `COP(N)(=O)SC` (centres undefined), for which the call in test [1], in test [2] and in [3] was inactive.

In the case of `CO/C=C(/C(=O)OC)c1ccccc1Oc1cc(Oc2ccccc2C#N)ncn1`, the outcome in [1], in [2] and in [3] was inactive.

With `Cc1ccc(-c2c(Cl)nc(C#N)n2S(=O)(=O)N(C)C)cc1`, the concentration at half-maximal activity (AC50) in [1] is 23.9 µM (active); in [2], 33.6 µM (active); in test [3], 25.9 µM (active).

Take `CN(C)C(=S)SSC(=S)N(C)C`: the AC50 in test [1] is 28.1 µM (active); in test [2], 47.3 µM (active); in test [3], 11.4 µM (active).

In the case of `CCCCC(CC)COC(=O)c1ccccc1C(=O)OCC(CC)CCCC` (centres undefined), the compound was classed as inactive in test [1], in test [2] and in test [3].

With `CCCCOC(=O)c1ccccc1C(=O)OCCCC`, the compound was classed as inactive in test [1], in test [2] and in test [3].
